Bioassay records deposited in PubChem BioAssay by National Center for Advancing Translational Sciences (NCATS).
Only a selection was taken, and hits are over-represented in it overall.
TbPYK inhibitor = inhibitors of Trypanosoma brucei pyruvate kinase; Q57TT1; TbPYK enzyme, Kinase-Glo Plus ATP luminescence, 45 min; Potency, µM (series often up to 76.8 µM), inactives show at the top dose activity, negative = inhibition, hits mostly inhibitors; 0.12% of 410,000 active; note: potency is the fitted concentration of half-maximal effect; % is set by controls: 0 for no effect and ±100 for the full control effect; nearly all actives have a fitted effect of over 50% in size
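ADP (130 uM final) triggers the TbPYK reaction after compound addition; incubation is 45 min at room temperature. Kinase-Glo Plus is then added and luminescence imaged. Normalized data are fitted to concentration-effect curves.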
RE007 growth inh = less growth of the S. pombe RE007 Vpr strain. S. pombe RE007 Vpr strain, BacTiter-Glo ATP luminescence, 24 h. Potency, µM (top dose mostly 92.2 µM), inactives show at the highest dose activity change, negative = less growth, most hits filed as inhibitors. 0.21% of 360,000 active. AID 651644; active = well fitted falling curve with a large enough effect; inconclusive = small, poorly fitted or top-dose-only effect; inactive = no such curve, though single readings can be large or run the other way; note: potency is the fitted concentration of half-maximal effect; % is set by controls: 0 for no effect and ±100 for the full control effect; nearly all actives have a fitted effect of over 50% in size
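Fission yeast strain RE007, carrying one chromosomally integrated HIV-1 vpr copy, was seeded at OD 0.01 in PMG+AL medium with 23 nL pinned compound. After 24 h at 30 °C and 99% humidity, viability was read by BacTiter-Glo luminescence.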
LmPK inh = blocks Leishmania mexicana pyruvate kinase activity; Q27686; purified LmPK, Kinase-Glo ATP luminescence, 1 h; Potency, µM (titrated, usually from 57.5 µM), without a hit: at the top dose activity change, negative = inhibition, hits mostly inhibitors; 0.37% of 290,000 active; AID 1721; note: potency is the fitted concentration of half-maximal effect; % is set by controls: 0 for no effect and ±100 for the full control effect
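Pyruvate kinase activity monitored as ATP production (luciferase luminescence). Conditions: 0.1 nM enzyme, 0.5 mM PEP, 0.1 mM ADP, 1 h, RT; normalized against uninhibited and no-enzyme wells.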
FBPA Giardia inh = Giardia lamblia aldolase inhibition; A8B2U2; purified Giardia FBPA; Potency, µM (top dose mostly 59.6 µM), without a hit: at the highest dose activity, negative = inhibition, usual class: inhibitors; 0.71% of 290,000 active; AID 2451; note: potency is the fitted concentration of half-maximal effect; % is set by controls: 0 for no effect and ±100 for the full control effect; nearly all actives have a fitted effect of over 55% in size
Target sequence (A8B2U2 whole entry, looked up): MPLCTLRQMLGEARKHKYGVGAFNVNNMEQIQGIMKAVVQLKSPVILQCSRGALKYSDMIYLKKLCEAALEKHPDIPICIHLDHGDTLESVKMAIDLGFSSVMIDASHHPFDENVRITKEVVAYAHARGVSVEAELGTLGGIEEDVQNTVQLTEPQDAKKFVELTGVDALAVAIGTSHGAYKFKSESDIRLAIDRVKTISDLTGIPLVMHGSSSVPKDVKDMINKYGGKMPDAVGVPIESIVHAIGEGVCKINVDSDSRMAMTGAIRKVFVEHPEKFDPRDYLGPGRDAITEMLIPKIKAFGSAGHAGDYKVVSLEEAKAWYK
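Giardia FBPA (40 nM reagent) was preincubated 10 min at RT with compound (up to 57.5 uM final), then substrate plus GAPDH/TPI/NAD/arsenate coupling system with diaphorase/resazurin was added; resorufin fluorescence (525/598 nm) was read after 20 min.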
Cycloheximide cs = affects cycloheximide protein synthesis inhibition readout, counter-screen; cell reporter, cycloheximide protein synthesis inhibition counterscreen; AID 2314; 12% of 300,000 active; max response, %; in the data active = max response mostly above about 13%, no sharp cut-off; inactive = mostly below about 14%; note: read at 38.3 µM for the half of the compounds with a filed dose; 0% is about no effect
Shiga inhibitor = blocks Shiga toxin action in Vero cells; Vero cells, Shiga toxin protein synthesis inhibition reporter; inhibition, % at 38.7 µM; 9.2% of 290,000 active; in the data active = inhibition mostly above about 28%, no sharp cut-off; inactive = mostly below about 43%; note: 0% is about no effect
* marks the source's active call; other numbers are inactive results; ? = inconclusive; / = no result given; + = active, no number; [ ] = dose if it differs, or a comment. Unless noted, calls come from the whole dose curve; as a rule, active = well fitted curve in the direction sought with a large enough effect; inconclusive = small, poorly fitted or top-dose-only effect, or another doubt; inactive = no such curve, though single readings can be large; an effect the other way counts as inactive or inconclusive.

SMILES | TbPYK inhibitor | RE007 growth inh | LmPK inh | FBPA Giardia inh | Cycloheximide cs | Shiga inhibitor
Cc1cccc(C(=O)O/N=C(\N)c2ccccn2)c1 | ? | ? | ? | -7% | -6 | -6
CCOC(=O)CC(NC(=O)CCc1c(C)nc2c(-c3ccccc3)c(C)nn2c1C)c1ccc(C)cc1 (configuration not stated) | 0% | / | / | / | / | /
O=c1[nH]cnc2sc(-c3ccccc3)cc12 | 1% | -10% | 1% | 2% | 56* | 49
CCCCCCCCN[C@@H](C)[C@H](O)c1ccc(SC(C)C)cc1 | / | / | / | -2%[21.7 µM] | / | /
O=C1CC(c2ccco2)=Nc2ccccc2N1 | -19% | 8% | -6% | -6% | 11* | 4
COC(=O)c1ccc(NC(=O)CCc2c(C)nc3ncnn3c2C)cc1 | -10% | -8% | 1% | -5% | -3 | 14
COC(=O)C1=C(C(=O)OC)[C@@H]2N(Cc3ccccc3)c3ccccc3[C@@]23C[C@@H](C(=O)OC)N(S(=O)(=O)c2ccc(OC)cc2)C3=N1 | / | / | -2%[11.5 µM] | 7%[12.9 µM] | / | /
O=S(=O)(NNc1ncc(C(F)(F)F)cc1Cl)c1ccccc1 | -13% | 2% | / | / | / | /
Cc1ccc2c(=O)cc(C(=O)Nc3ccc(S(=O)(=O)N4CCCCCC4)cc3)oc2c1C | -8% | / | / | / | / | /
Cc1nc(NC(=O)c2ccc(Cl)cc2)sc1-c1csc(Nc2cccc(F)c2)n1 | / | / | -3% | -2% | 24* | 109
CS(=O)(=O)N(Cc1ccc(Cl)cc1)c1ccc(C(=O)NCCC2=CCCCC2)cc1 | 4% | -9% | 1% | 2% | -2 | -8
Cc1nc(NC(=O)/C=C/c2ccc(F)cc2)sc1C(=O)N(C)C | -5% | -1% | -1% | 2% | 8 | -3
COc1ccc(Cl)cc1N1C(=NC(=O)C2CCCCC2)SC2CS(=O)(=O)CC21 (configuration not stated) | 5% | -2% | 2% | 7% | -2 | -10
O=C(/C=C\c1ccccc1OC(=O)c1ccccc1F)c1cc2ccccc2o1 | 0% | -11% | 2% | -3% | 44* | 63
CCOc1cc(/C=N/NC(=O)c2c(-c3ccccc3)noc2C)ccc1O | -8% | -7% | 6% | 0% | 3 | 3
COc1ccccc1C(=O)Nc1nnc(SCC(=O)NCc2ccco2)s1 | -10% | 19% | 1% | / | 43* | 63*
CC1=NN(c2cccc(C(=O)O)c2)C(=O)/C1=C\C=C/c1ccccc1 | ? | -26% | -2% | -24% | 80* | +
O=C1CCCCCN1Cc1nnc(SCc2nc3ccccc3s2)n1-c1ccccn1 | -10% | -12% | -1% | -16% | 74* | 92*
COc1ccc(CC(=O)Nc2ccc(C(=O)Nc3nccs3)cc2)cc1OC | 6% | 8% | 3% | 2% | 9 | 30
COCCCNc1oc(/C=C/c2ccccc2)nc1C#N | 13% | -12% | 0% | -7% | 35* | 74*
COc1cccc(CCNC(=O)c2ccc(Cn3c(SCc4ccccc4)nc4cccnc43)cc2)c1 | -1% | / | / | / | / | /
Cc1ccc(NC(=O)c2[nH]cnc2C(=O)NN)cc1 | -4% | -1% | -8% | 6% | 26* | 71*
CCOC(=O)c1cc2ccc(OC)cc2oc1=O | 1% | ? | -29% | 0% | 18* | 66*
O=C(Nc1ccccc1-c1nc2ccccc2[nH]1)c1sc2ccccc2c1Cl | / | / | -1% | 0% | -3 | 10
Oc1[nH]c2ccccc2c1N=Nc1ccccc1F | 5% | -2% | -3% | 0% | 21* | 125*
COc1ccc(-c2csc(Nc3cccnc3)n2)cc1OC | -2% | 1% | -4% | 3% | 21 | +
CSCCC(NC(=O)c1ccccc1Br)C(=O)NCC(c1ccco1)N1CCCCC1 (configuration not stated) | -4% | -28% | / | / | / | /
CS(=O)(=O)c1ccc(CNC(=O)C2(C(F)(F)F)CC(CCCO)CCCO2)cc1 (configuration not stated) | 0% | 8% | / | 6% | 1 | 21
